# Screening results: PubChem, Johns Hopkins Ion Channel Center
# Shown are actives, neighbours in structure and some others; about 1.6% of the full set was active somewhere.
# KCNQ2 block: inhibitors of rat KCNQ2 potassium channel. CHO-K1 KCNQ2, FluxOR thallium flux, 20 min; active compounds read low. B-score at 10 µM. AID 2156. 1.1% of 310,000 active. O88943;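 active = fluorescence ratio B-score at most minus 3 library SDs, with starting brightness B-score within 2 library SDs, cut at about -5.5 in these data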
# Target sequence (O88943 whole entry, looked up): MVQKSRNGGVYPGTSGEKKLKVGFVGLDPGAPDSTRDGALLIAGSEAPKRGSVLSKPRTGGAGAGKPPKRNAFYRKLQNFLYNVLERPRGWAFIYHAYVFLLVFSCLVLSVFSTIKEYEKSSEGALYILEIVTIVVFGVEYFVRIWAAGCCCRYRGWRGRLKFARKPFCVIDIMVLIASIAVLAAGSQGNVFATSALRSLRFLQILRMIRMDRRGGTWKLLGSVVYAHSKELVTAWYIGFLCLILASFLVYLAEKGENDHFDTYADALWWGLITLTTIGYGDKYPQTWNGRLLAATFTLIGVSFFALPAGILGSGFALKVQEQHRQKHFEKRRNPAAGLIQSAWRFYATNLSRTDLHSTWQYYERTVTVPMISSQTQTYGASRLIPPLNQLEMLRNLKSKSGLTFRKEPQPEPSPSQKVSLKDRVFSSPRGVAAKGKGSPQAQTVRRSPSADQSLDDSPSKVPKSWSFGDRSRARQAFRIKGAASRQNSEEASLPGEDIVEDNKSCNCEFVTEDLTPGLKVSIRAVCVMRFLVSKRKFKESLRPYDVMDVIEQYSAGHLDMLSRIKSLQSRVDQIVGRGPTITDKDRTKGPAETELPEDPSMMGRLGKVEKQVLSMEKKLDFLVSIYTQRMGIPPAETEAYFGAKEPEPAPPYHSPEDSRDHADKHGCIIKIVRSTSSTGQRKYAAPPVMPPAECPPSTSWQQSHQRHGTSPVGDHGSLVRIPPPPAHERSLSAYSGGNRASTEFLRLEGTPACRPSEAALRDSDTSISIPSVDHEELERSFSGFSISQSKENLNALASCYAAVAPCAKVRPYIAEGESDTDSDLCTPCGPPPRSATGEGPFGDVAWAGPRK
# KCNQ2 enhance: enhances the rat KCNQ2 potassium channel; O88943; CHO-K1 KCNQ2, FluxOR thallium flux fluorescence; active compounds read high; B-score at 10 µM; 0.54% of 310,000 active; AID 2239;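 active = fluorescence ratio B-score at least 3 SD of library B-scores, with initial fluorescence B-score within 3 of them, cut at about 5.3 in these data; same plate scores as AID 2156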;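 note: B-score of peak minus minimum over baseline fluorescence ratio after K+ and Tl+ stimulus; positive B-score means potentiation of KCNQ2 with more thallium influx and brighter signal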
# Starred values were filed as active, the others as inactive; i = inactive; . = no result shown.
SMILES,KCNQ2 block,KCNQ2 enhance
Fc1cccc(Cn2ccc(-c3ccc4c(c3)OCO4)n2)c1,i,.
CC(C)(C)N(NC(=O)OCc1ccccc1)C(=O)c1ccccc1,i,.
O=C(NCCCCc1ccccc1)Nc1ccc(F)cc1,i,2.1
Cc1cc(NC(=O)c2cc(-c3ccc(OC(C)C)cc3)nc3ccccc23)no1,i,.
CCCCc1ccc(NC(=O)CC(C)(C)C)cc1,i,14*
C/C(=C\C(=O)c1ccccc1)NNc1nc2ccccc2s1,-5.7*,-5.7
COc1cc(C2=NOC(C(=O)N3CCCCCC3)C2)cc(OC)c1OC (configuration not stated),-6.6*,-6.6
Cc1ccc(-c2csc(NC(=O)c3cc([N+](=O)[O-])ccc3N3CCOCC3)n2)cc1,i,.
CC(C)(C)N(Cc1ccccc1)C(=O)CCc1ccccc1,-6.6*,-6.6
CCCN1CCN(CC(=O)Nc2nnc(CC)s2)CC1,i,0.19
CC(=O)NC1=C(NC2CCS(=O)(=O)C2)C(=O)c2ccccc2C1=O (configuration not stated),i,6.1*
Cc1c(Cl)c(C(=O)N2CCCCCC2)nn1C,i,.
CCN(CC)S(=O)(=O)c1ccc(N2CCCCC2)c(C(=O)Nc2ccccc2N2CCOCC2)c1,-8*,-8
CCCn1c(SCC(=O)Nc2nnc(CC)s2)nnc1-c1ccncc1,i,0.14
CC(C)CN(C(=O)COC(=O)Cc1n[nH]c(=O)c2ccccc12)C1CCS(=O)(=O)C1 (configuration not stated),i,.
CCC1(c2ccccc2)NC(=O)N(CC(=O)Nc2ccc(S(N)(=O)=O)cc2)C1=O (configuration not stated),i,.
CC(=O)Nc1ccc(CN2CCN(CCc3ccccc3)C(CCO)C2)cc1 (configuration not stated),i,0.01
COC(=O)c1cn(NC(=O)Cc2ccc(Cl)cc2)c(=O)c2ccccc12,i,18*
COc1cccc(NC(=O)CN(C)C(=O)c2ccc(OCc3ccccc3)c(OC)c2)c1,i,.
Cc1ccc(C(C)C)c(OCCCN(C)Cc2ccccc2)c1,i,.
C=C(C)COc1ccc(-c2ncncc2Oc2ccc(OC)cc2)c(O)c1,-5.8*,-5.8
CCc1cc2c(=O)oc(-c3ccc(F)cc3)nc2s1,i,0.07
Cc1cccnc1NC(=O)C1CCCN1S(=O)(=O)c1ccc(Cl)cc1 (configuration not stated),i,.
Cc1ccc(CSCCNS(=O)(=O)c2ccc([N+](=O)[O-])cc2)cc1,i,.
Cc1cc(C)c(S(=O)(=O)/N=C2\C=C(NS(=O)(=O)c3ccccc3)C(=O)c3ccccc32)c(C)c1,-5.7*,-5.7
SMILES,KCNQ2 block,KCNQ2 enhance
Cc1ccc(C)c(NC(=S)N2CCC(NC(=O)C3CCCCC3)CC2)c1,i,2
O=C(NCC(=O)N1CCCC(C(F)(F)F)C1)c1ccc(Oc2ccccc2)cc1 (configuration not stated),i,1.4
COc1ccc(-c2cc(C(=O)N3CCC3)c3ccccc3n2)cc1OC,i,1.2
CC(C)N(C(=O)CSc1nc2ccccc2n1-c1ccccc1)C(C)C,-6*,-6
Cc1cc(C)nc(SC2c3cccc4cccc(c34)C2NS(=O)(=O)c2ccccc2)n1 (configuration not stated),-5.7*,-5.7
O=C(Cn1cc(C(F)(F)F)ccc1=O)Nc1cccc(S(=O)(=O)N2CCOCC2)c1,i,1.1
CCN(C(=O)c1cc2c(=O)[nH]c3ccc(C)cc3c2s1)c1ccccc1F,i,13*
COc1ccc(CCN(C)C(=O)c2cc(-c3ccccc3)nc3ccccc23)cc1OC,i,.
Cn1cc(C(C[N+](=O)[O-])c2ccccc2)c2ccccc21 (configuration not stated),i,.
CN(C)c1ccc(/C=C/c2nc3ccccc3c(=O)n2CCO)cc1,-6*,-6
Cc1oc2c(c1C(=O)Nc1cccc(C(=O)O)c1)CCCC2,i,5.6*
O=C(Nc1ccccc1)C1=C[C@H](c2csc3ccccc23)C[C@H](OCc2ccc(CO)cc2)O1,-5.7*,-5.7
Cn1cccc1/C=N/N1CCN(Cc2cccc3ccccc23)CC1,i,.
C#CCOC(=O)Nc1cc(C)n(-c2ccccc2)n1,i,0.62
Nc1nc(Nc2ccccc2F)nc(N2CCOCC2)c1[N+](=O)[O-],i,.
CCOC(=O)C(NC(=O)c1ccccc1Cl)(Nc1ccc(C)c(C)c1)C(F)(F)F (configuration not stated),i,.
COc1ccc(NC(=O)[C@H](C)NC(=O)C2CCN(S(=O)(=O)c3ccc(C)cc3)CC2)cc1OC,i,0.02
N#Cc1c(N2CCN(C(=O)c3ccco3)CC2)nc(-c2ccccc2)c2c1CCCC2,-5.6*,-5.6
COc1ccc(CCc2nnc(NS(C)(=O)=O)s2)cc1,i,0.24
CCCCCCCCCNC(=O)[C@H](NC(=O)COc1ccccc1)[C@@H]1NC(C(=O)OC)C(C)(C)S1 (some centres not stated),-6.3*,-6.3
COC(=O)C(CC(=O)c1ccc(Br)cc1)n1nc(C)cc1C (configuration not stated),i,0.49
O=C(Nc1ccc2c(c1)CCC2)c1cccc(F)c1,i,7.3*
COc1cccc(C2C=C(c3ccc(Br)s3)Nc3ncnn32)c1OC (configuration not stated),-6.6*,-6.6
CC(=O)Nc1ccc(NC(=O)C2CCCN2C(=O)Nc2ccc(F)c([N+](=O)[O-])c2)cc1 (configuration not stated),i,.
CCOc1ccc(Nc2cc(C)nc3ccc(C)cc23)cc1,i,.
SMILES,KCNQ2 block,KCNQ2 enhance
C(#Cc1ccccc1)CN1CCN(c2ccccn2)CC1,i,0.75
COc1ccc(/C=N/NC(=O)Cc2cc(OC)c(OC)cc2[N+](=O)[O-])cc1,i,0.45
COc1ccc2nc(N=NC3=C(O)CC(C)(C)CC3=O)sc2c1,i,0.64
COc1ccc(CNc2ncc(-c3ccccc3)n2C)c2ccccc12,-5.7*,-5.7
CC(C)(C)n1nnnc1C(c1cccnc1)N(Cc1ccccc1)Cc1ccco1 (configuration not stated),i,.
Cc1ccc(C)c2[nH]c(=O)c(C(c3nnnn3CCc3ccccc3)N3CCOCC3)cc12 (configuration not stated),-6*,-6
CC(=O)Nc1ccc(NC(=O)C(C)c2cccc(C(=O)c3ccccc3)c2)cc1 (configuration not stated),i,0.37
COc1ccc(Cc2nc3ccc(C(=O)NC(C)Cc4ncccc4C)cc3o2)cc1OC (configuration not stated),i,.
Cc1nc2ccccc2cc1C(=O)N(C)Cc1ccccc1,i,.
Cc1cccc(C(=O)Nc2ccc(C(=O)/C=C/c3ccncc3)cc2)c1,-6*,-6
CCCCc1nnc(NC(=O)c2ccc3[nH]c(=O)c(=O)[nH]c3c2)s1,i,0.68
O=C(Cc1ccc(Cl)cc1)Nc1ccccc1Sc1ccccc1,i,7.8*
O=C(c1ccco1)N1CCCC(c2nc3c(nnn3Cc3cccc(Cl)c3)c(=O)[nH]2)C1 (configuration not stated),i,0.55
CCC(C)n1c(NC(=O)c2ccccc2)c(C#N)c2nc3ccccc3nc21 (configuration not stated),i,.
Cc1ccc(C)c(S(=O)(=O)c2c(C)cc(C)[nH]c2=O)c1,i,0.14
O=C(CCSCCC(=O)NCc1cccs1)NCc1cccs1,i,0.86
COc1ccc(Cl)cc1NC(=O)NC(C)C,i,.
C=CCOc1c(Br)cc(CNc2ccc(NC(=O)C(C)C)cc2)cc1OCC,i,8.3*
NC(N)=NC(=S)Nc1ccc(Cl)cc1,i,2.7
